The results in this text go back to PubChem BioAssay AID2546 (National Center for Advancing Translational Sciences (NCATS), 2010).

Screen size: about 310,000 compounds; about 11,000 (3.5%) were called active. A call without a number means that no potency is given here. Inconclusive results (about 8%) are left out. The sample as a whole holds a higher share of actives than the screen did. Values without a mark were called inactive. The call rests on the fitted dose curve; in most records, active means well fitted inhibition curve with a large enough effect; inconclusive means small, poorly fitted or top-dose-only effect, or effect the other way; inactive means flat fitted curve, though single readings scatter.
Potency means the concentration at half of the fitted maximal effect.

The assay in a line: VP16 counterscreen qHTS for inhibitors of ROR gamma transcriptional activity.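 Further: Gal4-VP16 expression switched on by copper sulfate through the metallothionein promoter; nearly all actives have a fitted effect of over 50% in size.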 Conditions: Drosophila S2 Gal4-VP16 UAS-luciferase, luminescence, 20 h; series mostly up to 53.6 µM. On the technique in general: The purpose of a counterscreen is to sort out artefacts and off-target activity.
Turning to `CCOC(=O)c1cccnc1NC(=O)c1ccncc1`, the Potency result is “inactive”.

For `COc1ccc(Nc2nc(=O)[nH]nc2C)cc1`, the Potency entry was “inactive”.

As for `CCn1c(SCC(=O)Nc2ccc(Br)cc2)nc2sc3c(c2c1=O)CCN(C)C3`, the Potency entry was “inactive”.

For `O=C1C(=O)N(CCN2CCOCC2)C(c2cccc(Cl)c2)/C1=C(/O)c1ccc2c(c1)OCO2` (stereo unspecified), the Potency entry was “inactive”.

For the compound `O=C(C1CC1)N1N=C(c2ccc(Br)cc2)CC1(O)C(F)(F)F` (stereo unspecified), the Potency entry is “inactive”.

Take `CCc1ccc(-c2nnn(Cc3nn[nH]n3)n2)cc1`: the Potency entry was “inactive”.

Consider `Oc1ccc(-c2cccc(-c3ccc(O)cc3)c2)cc1`, for which the Potency result was “inactive”.

For the compound `COc1cc(/C=N/Nc2nn3cnnc3c3ccccc23)cc(OC)c1OC`, the Potency entry is “inactive”.

Regarding `CC1CN(S(=O)(=O)c2ccc(C(=O)Nc3sccc3C(N)=O)cc2)CC(C)O1` (stereo unspecified), the Potency result is “inactive”.

`Cc1ccc(C(=O)Nc2nnc(-c3cccs3)s2)cc1C`: the Potency entry is “inactive”.

Take `CN(C)/C=C1\C=C(c2ccccc2)OC1=O`: the Potency is 35.5 µM (active).

Turning to `O=C(O)c1ccc(/C=N/NC(=S)NCc2ccccc2)cc1`, the Potency result was “inactive”.

As for `Cc1cccnc1CC(C)NC(=O)c1cc(COc2cncc(Cl)c2)on1` (stereo unspecified), the Potency entry is “inactive”.

For `CC(C)c1ccc(N2CCN(C(=O)c3ccccc3NC(=O)/C=C(\C(=O)O)c3ccccc3)CC2)cc1`, the Potency is 1.12 µM (active).

For the compound `Cc1ccn2c(=O)c(C(=O)NCCC3=CCCCC3)c(O)nc2c1`, the Potency entry is “inactive”.

`CCN(CC)c1ccc(/C=N/NC(=O)CNC(=O)c2cccnc2)cc1`: the Potency result was “inactive”.

With `O=C(CCl)NNc1cccc(Cl)n1`, the Potency result is “inactive”.

With `O=C(N/N=C/c1ccccc1O)/C(=C/c1ccccc1)CCO`, the Potency was 1.12 µM (active).

With `O=C(CCN1CCN(c2ccccc2)CC1)NNC(=S)Nc1ccccc1`, the Potency entry is “inactive”.

As for `C=CCN1CCN(C(=O)CCCc2ccccc2)CC1`, the Potency was 7.94 µM (active).

Consider `CCCCCN(C(=O)CCC(=O)OCC(=O)NCc1ccc(OC)cc1)c1c(N)n(CCCC)c(=O)[nH]c1=O`, for which the Potency entry is “inactive”.

Regarding `COc1ccc(OC)c(S(=O)(=O)N2CCCC(C(=O)NCCc3ccccc3)C2)c1` (stereo unspecified), the Potency result was “inactive”.

For `O=C(c1cn(-c2ccccc2)nc1-c1cc2ccccc2oc1=O)N1CCOCC1`, the activity, negative = inhibition was 7.29% [at 10 µM].

With `CCn1c(C(C)C)n[nH]c1=S`, the Potency result was “inactive”.

As for `Cc1cc(CN(C)C(=O)c2cc(COc3ccc(C)c(C)c3)on2)n[nH]1`, the Potency result is “inactive”.

As for `CCC(=C/c1sc2ccc3ccccc3c2[n+]1C)/C=C1\Sc2ccc3ccccc3c2N1C`, the Potency is 1 µM (active).

For the compound `COC(=O)c1cc(S(=O)(=O)Nc2ccc(C)c(F)c2)c[nH]1`, the Potency entry was “inactive”.

Take `CCOc1ccc(NC(=O)[C@H](C)NC(=O)C2CC(=O)N(c3ccc(OC)cc3)C2)cc1` (stereo partly specified): the Potency entry was “inactive”.

For the compound `CC(=O)NCC(=O)NC1CCCc2c1cnn2-c1ccccc1F` (stereo unspecified), the Potency entry was “inactive”.

Take `COc1ccc(-c2nnc(SCC(=O)c3cccs3)o2)c(OC)c1`: the Potency entry was “inactive”.

As for `C=CCCN(C(Cc1ccccc1)C(=O)OC)S(=O)(=O)c1cc(Br)ccc1Br` (stereo unspecified), the Potency entry was “inactive”.

As for `COc1ccc(CN(C)C(=O)Cc2ccsc2)c(OC)c1OC`, the Potency entry is “inactive”.

`Cn1c(NC(=O)c2ccccc2)nc2ccccc21`: the Potency is 1.26 µM (active).

`O=S(=O)(Nc1ccccn1)c1ccc(Oc2ccccc2)cc1`: the Potency entry was “inactive”.

Consider `CCOC(=O)N/N=C/c1cn(Cc2ccccc2Cl)c2ccccc12`, for which the Potency result is “inactive”.

`CN(CCOc1ccc(CC2SC(=O)NC2=O)cc1)c1ccccn1` (stereo unspecified): the Potency entry is “inactive”.

On to `Cc1cccc(CCNS(=O)(=O)c2ccc3c(c2)NC(=O)CO3)c1`, for which the Potency entry was “inactive”.

Take `O=C(NNS(=O)(=O)c1ccc([N+](=O)[O-])cc1)C1CCCCC1`: the Potency entry is “inactive”.

With `C=C(C)COc1ccc(-c2n[nH]c(C)c2-c2ccccc2)c(O)c1`, the Potency was 3.16 µM (active).

Regarding `O=C(N/N=C/c1ccccc1O)C1CCCC1`, the Potency is 0.562 µM (active).

Consider `O=C(N/N=C/c1ccc2c(c1)OCO2)c1ccc(Cn2cc([N+](=O)[O-])cn2)o1`, for which the Potency entry was “inactive”.

Take `O=[N+]([O-])c1ccc2c(c1)Nc1nc3ccccc3nc1N2`: the Potency result was “inactive”.

For the compound `CCn1c(-c2ccncc2)n[nH]c1=S`, the Potency is 11.2 µM (active).

On to `COc1ccc(CCNC(=O)CCc2cn(C)c3ccccc23)c(OC)c1`, for which the Potency result is “inactive”.

As to `Cc1cc(C(=O)Cn2cnc3cc([N+](=O)[O-])ccc3c2=O)c(C)n1CC1CCCO1` (stereo unspecified), the Potency entry was “inactive”.

As for `CC(C)CCNc1nc(N2CCCC2)c2c(c1C#N)CCN(C)C2`, the Potency was 11.2 µM (active).

As to `O=C(NC1CC1)C(Cc1ccccc1)NS(=O)(=O)c1ccccc1F` (stereo unspecified), the Potency result is “inactive”.

Take `CCN1C(=NCCc2cccnc2)N[C@@H](c2ccccc2)C(C(=O)OC)=C1C`: the Potency entry was “inactive”.

`NC(=O)CC(NC(=O)Cc1ccc(Br)cc1)c1ccc(NC2CC3CCC2C3)c([N+](=O)[O-])c1` (stereo unspecified): the Potency result was “inactive”.

Take `CSc1ccccc1NC(=O)c1ccc2c(c1)CCN2S(C)(=O)=O`: the Potency entry is “inactive”.

Take `O=C(Cc1cccc2ccccc12)NCCC1=CCCCC1`: the Potency entry is “inactive”.

Regarding `COc1ccc(C(=O)NC(=S)N2CCNC(=O)C2CC(=O)OC(C)C)cc1` (stereo unspecified), the Potency is 10 µM (active).

Consider `Cc1c(Cl)cccc1NC(=O)NCc1ccc(C)n1C`, for which the Potency entry is “inactive”.

In the case of `CNC(=O)C(=O)N/N=C/c1ccccn1`, the Potency result was “inactive”.

On to `COCCN(CCOC)S(=O)(=O)c1ccc(/C(O)=C(\C#N)c2nc3ccccc3[nH]2)cc1`, for which the Potency entry was “inactive”.

In the case of `Cc1ccc(/C=N/NC(=O)c2cc3ccccc3cc2O)o1`, the Potency was 1.58 µM (active).

Consider `c1ccc2c(Nc3ccncc3)nc(-c3ccc4c(c3)OCO4)nc2c1`, for which the Potency was 17.8 µM (active).

For the compound `COc1ccc(CSc2nnnn2-c2ccc(O)cc2)cc1F`, the Potency entry was “inactive”.

Take `S=C(NNC(=S)NC1CC2C=CC1C2)NC1CC2C=CC1C2` (stereo unspecified): the Potency result was “inactive”.

As for `CCOc1ccc(C(=O)NC(=S)Nc2ccc(NC(=O)C(C)C)cc2)cc1[N+](=O)[O-]`, the Potency entry was “inactive”.

For the compound `CCOc1cc2[nH]c(=S)n(Cc3ccc(C(=O)NCCOC)cc3)c(=O)c2cc1OCC`, the Potency result is “inactive”.

With `COc1ccc(Cl)cc1NC(=O)c1cccc(N2C(=O)C3CC=CCC3C2=O)c1` (stereo unspecified), the Potency result is “inactive”.

With `CCOC(=O)Cc1csc(NC(=O)CSc2nc(C)cc(=O)[nH]2)n1`, the Potency entry is “inactive”.

Take `Cc1cnc(NC(=O)CSc2c(Cl)cccc2Cl)s1`: the Potency result is “inactive”.

Turning to `COc1cccc(N(CC(=O)NC2CCCCCC2)S(=O)(=O)c2ccccc2)c1`, the Potency result is “inactive”.

Regarding `Cc1ccc(S(=O)(=O)N(CC(O)CN2CCCCC2)c2cccc([N+](=O)[O-])c2)cc1` (stereo unspecified), the Potency entry was “inactive”.

On to `COc1ccc2nc(Nc3nc(-c4ccncc4)cs3)sc2c1`, for which the Potency result is “inactive”.

Turning to `COC(=O)CN1C(=O)C(C)(C)Oc2ccc(C(=O)Nc3cccc(OC)c3)cc21`, the Potency result was “inactive”.

For `CCOC(=O)CC1COCCN1C(=O)c1cc(COc2ccc(F)c(F)c2)on1` (stereo unspecified), the Potency entry was “inactive”.

With `CCOc1ccc(CN2CCN(Cc3ccc4cc(F)ccc4n3)CC2CCO)cc1` (stereo unspecified), the Potency result is “inactive”.

In the case of `Cc1ccc(NC(=O)C/C(N)=N/O)cc1Cl`, the Potency entry is “inactive”.
